Our source for the outcome and AC50 values is PubChem BioAssay (EPA / NIEHS).

Assay [1] concerns the target Estrogen receptor beta (Homo sapiens) (UniProt Q92731). Description: OT_ER_ERbERb_1440: Odyssey Thera (OT) 24-hour HEK293T Protein-Complementation Assay for Estrogen Receptor-beta/-beta Homodimer (AID 2283380).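 Further: scored as signal increase over DMSO baseline for both agonists and antagonists.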 The gist of the method:
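HEK293T cells stably expressing ER beta LBD (aa 310-547) homodimer fragment-complementation reporter, dosed 24 h. Cells formaldehyde-fixed, Draq5-stained; gain in nuclear (agonist) or nuclear plus cytoplasmic (antagonist) fluorescence versus DMSO read by laser scanning cytometry.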

Assay [2] deals with Estrogen receptor (Homo sapiens) (UniProt P03372). Description: OT_ERa_GFPERaERE_0480: Odyssey Thera (OT) 8-hour HeLa Transcription Induction Assay for Estrogen Receptor (AID 2283381; active means hit-call score of the fitted dose curve at least 0.9, where 1 is the maximum; inactive means score below 0.9). The gist of the method:
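HeLa cells dosed with compound and imaged by fluorescence microscopy at 8 h; GFP induction from an ERE reporter quantified by high-content image analysis and fitted as gain of signal against DMSO baseline.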

Assay [3] has the same target. Description: OT_ERa_GFPERaERE_0120: Odyssey Thera (OT) 2-hour HeLa Transcription Induction Assay for Estrogen Receptor (AID 2283382). The gist of the method: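 HeLa cells were dosed with test chemical and read 2 hours later for GFP-ERα/ERE-linked fluorescent protein induction by fluorescence microscopy. Gain-of-signal was fitted relative to DMSO baseline, quantified by high content image analysis.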

Assay [4] has as its target Retinoic acid receptor RXR-alpha (Homo sapiens) (UniProt P19793). Description: OT_NURR1_NURR1RXRa_0480: Odyssey Thera (OT) 8-hour HEK293T Protein Complementation Assay for Nurr1/retinoid X receptor (RXR) (AID 2283385). The gist of the method:
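HEK293T cells expressing Nurr1 and RXRα fused to reporter fragments were dosed with compound for 8 hours. Complex formation was read as fluorescence intensity and analysed as gain of signal against DMSO as baseline.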

Assay [5] shares this target. Description: OT_NURR1_NURR1RXRa_1440: Odyssey Thera (OT) 24-hour HEK293T Protein Complementation Assay for Nurr1/retinoid X receptor (RXR) (AID 2283386). Put shortly: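 HEK293T cells were dosed with compound and read 24 h later by fluorescence intensity in a protein-fragment complementation format, where Nurr1–RXRα interaction reconstitutes a split reporter. Activity was fitted as gain of signal relative to DMSO baseline.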

Assay [6] addresses Peroxisome proliferator-activated receptor gamma (Homo sapiens) (UniProt P37231). Description: OT_PPARg_PPARgSRC1_0480: Odyssey Thera (OT) 8-hour Protein-Complementation Assay for Peroxisome Proliferator-activated Receptor Gamma / SRC-1 Co-activator (AID 2283387).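 Further: nuclear to cytoplasmic split Venus YFP fluorescence ratio reporting PPARg SRC-1 interaction.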 The gist of the method:
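Protein-fragment complementation in HEK293T: Venus YFP halves (residues 1-158, 159-239, mutated to IFP1/IFP2) fused to PPARg/SRC-1. 8 h exposure; N/C ratio at 488 nm; DMSO negative control.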

Assay [7] has as its target mouse Estrogen Receptor alpha (Era), Esr1 (gene 13982) (UniProt P19785). Description: NVS_NR_mERa: NovaScreen (NVS) Nuclear Receptor Binding Assay for mouse Estrogen Receptor alpha (Era) (AID 2283378).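 Further: hit means loss of bound radioligand signal relative to DMSO.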 Put shortly: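 Cell-free radioligand binding with extracted mouse Era protein; competitive displacement of radiolabelled ligand, read by filter-based scintillation counting 18 hours after dosing. Loss of signal versus DMSO baseline taken as binding; single screening concentration 25 uM, actives followed in concentration series.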

In assay [8] the target is Agonist Androgen Response Element (ARE), AR (gene 367) (UniProt P10275). Description: OT_AR_ARELUC_AG_1440: Odyssey Thera (OT) 24-hour CHO-K1 Luciferase Assay for Agonist Androgen Response Element (ARE) (AID 2283379). The gist of the method:
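CHO-K1 cells carrying an ARE-driven luciferase reporter were exposed to compounds for 24 h. Luminescence was then read after adding a D-luciferin/ATP mix, and activity was scored as a gain in signal over DMSO vehicle.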

For assay [9], the target named is Bile acid receptor (Homo sapiens) (UniProt Q96RI1). Description: OT_FXR_FXRSRC1_0480: Odyssey Thera (OT) 8-hour HEK293T Protein-Complementation Assay for Farnesoid X receptor/SRC-1 Co-activator (AID 2283383). Put shortly: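 HEK293T cells expressing FXR and SRC-1 fused to reporter fragments were dosed with compound for 8 h; fluorescence from the reconstituted reporter marked co-activator recruitment. Gain of signal was fitted against the DMSO baseline.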
Bile acid receptor (Homo sapiens), sequence (Q96RI1 whole entry, looked up, the tested form may be a part): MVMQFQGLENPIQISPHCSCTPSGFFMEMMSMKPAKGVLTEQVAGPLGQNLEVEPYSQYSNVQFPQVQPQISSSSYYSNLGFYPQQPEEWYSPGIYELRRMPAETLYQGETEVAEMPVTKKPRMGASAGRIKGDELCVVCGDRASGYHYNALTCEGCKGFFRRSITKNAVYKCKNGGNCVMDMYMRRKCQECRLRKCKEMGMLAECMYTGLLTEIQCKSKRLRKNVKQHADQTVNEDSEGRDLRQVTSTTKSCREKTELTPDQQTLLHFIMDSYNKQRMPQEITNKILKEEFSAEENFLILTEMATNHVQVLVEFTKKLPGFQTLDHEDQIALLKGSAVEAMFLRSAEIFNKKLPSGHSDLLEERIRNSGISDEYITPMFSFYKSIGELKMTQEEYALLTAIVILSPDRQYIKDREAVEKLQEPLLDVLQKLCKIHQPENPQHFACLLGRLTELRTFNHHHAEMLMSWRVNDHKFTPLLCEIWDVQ

Inconclusive results are not listed. Some compounds were tested as several samples or in several runs, with calls that do not always agree. The source made the active and inactive calls. How the source made its calls, unless noted: active means hit-call score of the fitted dose curve at least 0.9, where 1 is the maximum; inconclusive means response in the unintended direction; inactive means score below 0.9.

Agonist Androgen Response Element (ARE), AR (gene 367), sequence (P10275 whole entry, looked up): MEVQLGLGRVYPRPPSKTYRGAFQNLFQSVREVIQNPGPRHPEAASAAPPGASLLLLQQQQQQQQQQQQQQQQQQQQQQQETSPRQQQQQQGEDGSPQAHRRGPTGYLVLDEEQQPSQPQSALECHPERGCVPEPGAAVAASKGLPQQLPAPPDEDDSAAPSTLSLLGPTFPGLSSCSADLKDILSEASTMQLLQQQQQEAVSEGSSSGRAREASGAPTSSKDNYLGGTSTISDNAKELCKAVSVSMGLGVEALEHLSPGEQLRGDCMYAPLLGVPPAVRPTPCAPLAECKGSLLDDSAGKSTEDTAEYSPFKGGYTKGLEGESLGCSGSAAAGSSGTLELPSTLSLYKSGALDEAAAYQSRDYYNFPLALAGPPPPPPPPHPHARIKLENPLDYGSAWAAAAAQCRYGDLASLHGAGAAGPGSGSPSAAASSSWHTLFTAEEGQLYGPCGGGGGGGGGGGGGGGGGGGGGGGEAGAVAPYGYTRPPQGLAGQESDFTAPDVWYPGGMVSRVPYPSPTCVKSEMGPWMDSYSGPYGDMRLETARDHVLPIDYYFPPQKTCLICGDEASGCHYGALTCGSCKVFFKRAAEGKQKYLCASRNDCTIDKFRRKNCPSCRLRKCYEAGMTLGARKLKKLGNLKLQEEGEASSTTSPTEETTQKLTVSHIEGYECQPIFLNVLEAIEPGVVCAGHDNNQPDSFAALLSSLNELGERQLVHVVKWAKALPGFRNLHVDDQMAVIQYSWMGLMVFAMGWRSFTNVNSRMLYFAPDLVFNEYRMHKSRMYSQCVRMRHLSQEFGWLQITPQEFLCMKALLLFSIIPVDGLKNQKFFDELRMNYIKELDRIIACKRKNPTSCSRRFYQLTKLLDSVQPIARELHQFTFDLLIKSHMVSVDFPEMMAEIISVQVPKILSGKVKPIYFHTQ
Estrogen receptor (Homo sapiens), sequence (P03372 whole entry, looked up): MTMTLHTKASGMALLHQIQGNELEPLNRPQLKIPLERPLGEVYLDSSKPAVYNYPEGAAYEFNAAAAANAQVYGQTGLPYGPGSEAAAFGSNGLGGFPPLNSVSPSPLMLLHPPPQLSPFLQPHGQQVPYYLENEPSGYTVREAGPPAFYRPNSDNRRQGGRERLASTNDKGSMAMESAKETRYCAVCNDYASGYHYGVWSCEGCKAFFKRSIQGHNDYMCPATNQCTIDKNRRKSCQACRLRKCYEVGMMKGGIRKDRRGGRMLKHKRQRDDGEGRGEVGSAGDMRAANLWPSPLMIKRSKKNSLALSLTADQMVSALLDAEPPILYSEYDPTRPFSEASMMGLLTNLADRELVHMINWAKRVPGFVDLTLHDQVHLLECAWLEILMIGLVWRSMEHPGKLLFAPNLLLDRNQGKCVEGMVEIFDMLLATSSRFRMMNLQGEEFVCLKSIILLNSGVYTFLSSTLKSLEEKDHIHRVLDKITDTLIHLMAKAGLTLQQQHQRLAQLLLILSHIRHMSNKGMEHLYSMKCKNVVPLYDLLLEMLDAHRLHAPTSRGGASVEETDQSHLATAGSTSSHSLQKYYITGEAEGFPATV
Estrogen receptor beta (Homo sapiens), sequence (Q92731 whole entry, looked up, the tested form may be a part): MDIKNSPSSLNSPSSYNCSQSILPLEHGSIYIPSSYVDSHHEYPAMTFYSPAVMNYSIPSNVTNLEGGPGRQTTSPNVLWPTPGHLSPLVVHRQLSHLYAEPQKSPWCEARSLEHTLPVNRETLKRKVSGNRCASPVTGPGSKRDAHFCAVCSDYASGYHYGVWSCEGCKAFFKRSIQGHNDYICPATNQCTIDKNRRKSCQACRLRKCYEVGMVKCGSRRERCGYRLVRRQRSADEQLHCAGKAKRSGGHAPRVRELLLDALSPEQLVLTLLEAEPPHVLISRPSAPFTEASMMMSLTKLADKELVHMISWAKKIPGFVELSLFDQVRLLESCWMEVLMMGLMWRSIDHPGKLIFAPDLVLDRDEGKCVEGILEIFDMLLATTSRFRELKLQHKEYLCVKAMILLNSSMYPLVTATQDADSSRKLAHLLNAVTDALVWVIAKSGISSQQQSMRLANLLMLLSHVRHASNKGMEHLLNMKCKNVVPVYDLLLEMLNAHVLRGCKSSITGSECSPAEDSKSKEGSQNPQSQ
Retinoic acid receptor RXR-alpha (Homo sapiens), sequence (P19793 whole entry, looked up, the tested form may be a part): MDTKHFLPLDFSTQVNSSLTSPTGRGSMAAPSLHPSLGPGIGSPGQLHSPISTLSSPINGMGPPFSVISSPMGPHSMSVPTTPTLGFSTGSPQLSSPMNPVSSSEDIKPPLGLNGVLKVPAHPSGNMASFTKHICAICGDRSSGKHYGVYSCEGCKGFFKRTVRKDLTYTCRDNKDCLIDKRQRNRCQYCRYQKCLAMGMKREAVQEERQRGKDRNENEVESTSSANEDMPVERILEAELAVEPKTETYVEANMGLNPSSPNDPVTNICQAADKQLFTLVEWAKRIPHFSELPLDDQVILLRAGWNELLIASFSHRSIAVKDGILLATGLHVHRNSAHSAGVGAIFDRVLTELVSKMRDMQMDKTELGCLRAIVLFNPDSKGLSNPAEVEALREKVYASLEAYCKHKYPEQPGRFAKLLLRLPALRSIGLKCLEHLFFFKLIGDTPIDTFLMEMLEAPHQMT
Peroxisome proliferator-activated receptor gamma (Homo sapiens), sequence (P37231 whole entry, looked up, the tested form may be a part): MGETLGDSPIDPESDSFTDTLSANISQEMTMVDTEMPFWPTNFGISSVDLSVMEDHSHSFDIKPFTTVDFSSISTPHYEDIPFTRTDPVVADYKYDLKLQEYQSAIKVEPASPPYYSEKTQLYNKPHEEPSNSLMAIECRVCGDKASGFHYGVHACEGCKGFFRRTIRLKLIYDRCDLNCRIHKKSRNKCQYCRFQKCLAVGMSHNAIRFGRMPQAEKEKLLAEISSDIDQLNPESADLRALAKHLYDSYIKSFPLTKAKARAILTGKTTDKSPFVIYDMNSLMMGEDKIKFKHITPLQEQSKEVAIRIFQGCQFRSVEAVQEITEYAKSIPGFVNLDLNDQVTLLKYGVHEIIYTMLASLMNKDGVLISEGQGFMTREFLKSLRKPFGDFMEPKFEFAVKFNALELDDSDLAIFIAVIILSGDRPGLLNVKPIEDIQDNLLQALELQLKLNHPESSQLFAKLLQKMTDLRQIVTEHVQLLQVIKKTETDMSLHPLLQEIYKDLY
mouse Estrogen Receptor alpha (Era), Esr1 (gene 13982), sequence (P19785 whole entry, looked up): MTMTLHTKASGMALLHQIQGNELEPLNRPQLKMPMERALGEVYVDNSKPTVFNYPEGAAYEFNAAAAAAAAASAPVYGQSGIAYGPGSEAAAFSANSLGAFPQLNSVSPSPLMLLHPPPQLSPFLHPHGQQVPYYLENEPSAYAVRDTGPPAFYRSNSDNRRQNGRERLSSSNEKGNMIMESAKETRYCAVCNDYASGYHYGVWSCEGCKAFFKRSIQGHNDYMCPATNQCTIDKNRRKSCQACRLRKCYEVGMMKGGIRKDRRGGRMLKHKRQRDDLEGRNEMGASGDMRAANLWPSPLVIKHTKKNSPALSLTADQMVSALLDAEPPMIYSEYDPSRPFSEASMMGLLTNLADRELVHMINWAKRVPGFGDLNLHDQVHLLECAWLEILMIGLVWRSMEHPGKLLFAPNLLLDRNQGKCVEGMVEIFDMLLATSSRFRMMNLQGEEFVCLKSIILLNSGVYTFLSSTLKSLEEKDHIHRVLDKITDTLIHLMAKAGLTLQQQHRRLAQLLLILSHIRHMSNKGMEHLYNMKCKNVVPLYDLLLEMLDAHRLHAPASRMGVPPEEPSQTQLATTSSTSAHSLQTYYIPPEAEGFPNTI

As to `Clc1cc(Cl)c(Cl)cc1Cl`, the compound was classed as inactive in assay [1], in [2], in assay [3], in assay [4], in assay [5] and in [6].

`CCCCCCCCCCCCCCCCCC(=O)O`: the compound was classed as inactive in [2], in assay [3], in [4], in assay [5] and in assay [6].

As to `CC1(C)NC(=O)NC1=O`, the result in assay [7], in assay [2], in assay [3], in [4], in assay [5] and in assay [6] was inactive.

As to `CC(=O)Oc1ccccc1C(=O)O`, the outcome in [8], in assay [1], in assay [2], in assay [3], in assay [4] and in assay [5] was inactive. In [6], the compound was classed as inactive.

In the case of `NCC1(Cc2noc(=O)[nH]2)CCCCC1`, the result in [2], in assay [3], in assay [4], in [5] and in [6] was inactive.

Regarding `Cc1ccc(Cl)cc1`, the call in [2], in [3], in assay [9], in assay [4], in assay [5] and in [6] was inactive.

On to `NS(=O)(=O)c1cc2c(cc1Cl)NCNS2(=O)=O`, for which the compound was classed as inactive in assay [1], in assay [2], in assay [3], in [9], in assay [4] and in [5]. Moreover, the compound was classed as inactive in [6].

On to `COc1cc(C=O)ccc1O`, for which the call in assay [7], in assay [1], in assay [2], in assay [3], in assay [9] and in assay [4] was inactive. Besides, the outcome in assay [5] and in assay [6] was inactive. Besides, in assay [8], the AC50 (as a rule, the concentration at which the activity in the assay is half-maximal) is 50 µM (active).

`COCCOCCOC`: the compound was called inactive in [8], in assay [1], in [2], in [3], in [4] and in [5]. Also, in assay [6], the compound was called inactive.

As for `CCCCCCCC=O`, the compound was classed as inactive in assay [1], in assay [2], in assay [3], in [4], in [5] and in [6].

On to `OC[C@@H](O)[C@@H](O)[C@H](O)[C@H](O)CO`, for which the outcome in [2], in assay [3], in assay [4], in assay [5] and in assay [6] was inactive.

Take `CCNc1cccc(C)c1`: the outcome in assay [2], in assay [3], in assay [4], in assay [5] and in assay [6] was inactive.

As to `O=C(OCCCCCOC(=O)c1ccccc1)c1ccccc1`, the compound was classed as inactive in assay [2], in assay [3], in assay [4] and in [6]. In addition, in [4], the AC50 was 72.2 µM (active).

Regarding `CCCCCCOCCO`, the compound was classed as inactive in assay [1], in assay [2], in [3], in [4], in [5] and in assay [6].

In the case of `Cc1ccc(N(C)C)cc1`, the outcome in [1], in [2], in [3], in [4], in assay [5] and in assay [6] was inactive.

For the compound `Cc1ccc(C)c(C)c1`, the compound was called inactive in [8], in assay [1], in assay [2], in assay [3], in assay [4] and in assay [5]. The call in [6] was inactive.

Regarding `NCCO`, the compound was called inactive in assay [2], in [3], in assay [4] and in assay [5].

As to `O=c1[nH]cc(F)c(=O)[nH]1`, the outcome in assay [1], in [2], in [3], in [9], in assay [4] and in assay [5] was inactive. Also, the result in [6] was inactive.
